From PubChem BioAssay (Tox21)
Records with an inconclusive call do not appear. The source made the active and inactive calls. Unless noted, the call rests on the fitted dose curve; in most records, active means well fitted curve in the direction sought with a large enough effect in the repeat runs; inconclusive means weak or mixed curves; inactive means no such curve, though single readings can be large; an effect the other way counts as inactive or inconclusive.

Legend:
[1] = qHTS assay to identify small molecule antagonists of the estrogen related receptor (ERR) signaling pathway from Tox21 library - cell viability counter screen (AID 1224834); further: nearly all actives have a fitted effect of over 30% in size
Summary of the method: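 ERR reporter cells, 2,000 per well, rested 6 h, then exposed to compound in DMSO for 17.5 hours at 37 C. Viability read as fluorescence after 30 min with CellTiter-Fluor.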

[2] = biological target: Luciferin 4-monooxygenase (Photinus pyralis) (UniProt P08659); experiment: qHTS assay to identify small molecule inhibitors of firefly luciferase (AID 1224835); further: nearly all actives have a fitted effect of over 25% in size
Sequence of Luciferin 4-monooxygenase (Photinus pyralis) (P08659 whole entry, looked up): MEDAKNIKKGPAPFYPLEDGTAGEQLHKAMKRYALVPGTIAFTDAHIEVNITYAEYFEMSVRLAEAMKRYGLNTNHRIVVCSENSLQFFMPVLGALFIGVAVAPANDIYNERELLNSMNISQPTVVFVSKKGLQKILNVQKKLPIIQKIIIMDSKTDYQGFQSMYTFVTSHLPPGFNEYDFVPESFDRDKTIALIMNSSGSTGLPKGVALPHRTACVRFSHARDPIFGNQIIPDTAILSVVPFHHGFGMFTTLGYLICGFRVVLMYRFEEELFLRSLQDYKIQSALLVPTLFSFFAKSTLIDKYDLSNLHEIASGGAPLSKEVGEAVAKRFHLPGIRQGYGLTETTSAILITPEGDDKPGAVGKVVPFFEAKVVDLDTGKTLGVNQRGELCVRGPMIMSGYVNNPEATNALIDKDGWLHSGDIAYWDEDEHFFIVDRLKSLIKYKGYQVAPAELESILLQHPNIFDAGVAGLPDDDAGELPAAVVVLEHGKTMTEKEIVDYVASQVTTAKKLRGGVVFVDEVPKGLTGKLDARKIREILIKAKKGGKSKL
Summary of the method: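 Inhibition of purified Photinus luciferase is measured by luminescence. Substrate levels (D-luciferin, ATP) sit at their KM values. Each compound is tested in a concentration series.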

[3] = qHTS assay to identify small molecule agonists of the constitutive androstane receptor (CAR) signaling pathway - cell viability counter screen (AID 1224836); further: nearly all actives have a fitted effect of over 45% in size
Summary of the method: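 HepG2-CYP2B6-hCAR, 2500 cells/well, 4 h pre-incubation; cpd 15 conc + PK11195 0.75 uM final; 23 h, 37 C/5% CO2; CellTiter-Fluor, fluorescence.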

[4] = qHTS assay to identify small molecule antagonists of the constitutive androstane receptor (CAR) signaling pathway - cell viability counter screen (AID 1224837); further: nearly all actives have a fitted effect of over 45% in size
Summary of the method: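 HepG2 cells stably carrying hCAR and CYP2B6-2.2kb reporter, stimulated with 50 nM CITCO and compounds at 15 concentrations for 23 h at 37 C. Viability measured by CellTiter-Fluor fluorescence.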

[5] = biological target: Nuclear receptor subfamily 1 group I member 3 (Homo sapiens) (UniProt Q14994); experiment: qHTS assay to identify small molecule antagonists of the constitutive androstane receptor (CAR) signaling pathway (AID 1224838); further: nearly all actives have a fitted effect of over 40% in size
Sequence of Nuclear receptor subfamily 1 group I member 3 (Homo sapiens) (Q14994 whole entry, looked up): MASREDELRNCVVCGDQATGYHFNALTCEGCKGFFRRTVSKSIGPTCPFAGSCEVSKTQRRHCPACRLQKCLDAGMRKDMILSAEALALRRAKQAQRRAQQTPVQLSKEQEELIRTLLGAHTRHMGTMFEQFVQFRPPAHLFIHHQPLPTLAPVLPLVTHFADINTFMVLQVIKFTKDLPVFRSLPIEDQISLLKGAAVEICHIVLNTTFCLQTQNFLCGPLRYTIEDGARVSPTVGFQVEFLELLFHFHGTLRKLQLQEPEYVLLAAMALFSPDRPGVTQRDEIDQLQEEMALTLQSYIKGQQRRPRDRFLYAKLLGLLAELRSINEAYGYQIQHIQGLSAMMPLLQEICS
Summary of the method: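 HepG2 cells stably carrying hCAR and a CYP2B6-2.2kb luciferase reporter, seeded 4 hrs before compound (15 concentrations). Stimulated with 50 nM CITCO for 24 hr at 37 C. ONE-Glo luminescence read after 30 min at room temperature.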

[6] = biological target: Nuclear receptor subfamily 1 group I member 3 (Homo sapiens) (UniProt Q14994); experiment: qHTS assay to identify small molecule agonists of the constitutive androstane receptor (CAR) signaling pathway (AID 1224839); further: nearly all actives have a fitted effect of over 15% in size
Summary of the method: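 HepG2-CYP2B6-hCAR cells, 2500/well, 4 h pre-incubation; compounds 15 conc.; PK11195 0.75 uM final; 24 h, 37 C/5% CO2; ONE-Glo luciferase read.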

[7] = qHTS assay to identify small molecule antagonists of the estrogen related receptor signaling pathway with the pleiotropic PPARgamma coactivator (PGC) from Tox21 10K library - cell viability counter screen (AID 1224840; active means well fitted cell-killing curve with a large enough effect in the repeat runs, not every such curve was filed as active; further: nearly all actives have a fitted effect of over 40% in size)
Summary of the method: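 PGC/ERR cells (2,000/well) plated 6 h, then compound-treated for 17.5 h at 37 C. Viability measured by CellTiter-Fluor fluorescence after 30 min at 37 C, multiplexed with the pathway assay.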

[8] = biological target: Thyrotropin receptor (Homo sapiens) (UniProt P16473); experiment: qHTS assay to identify small molecule agonists of the thyroid stimulating hormone receptor (TSHR) signaling pathway (AID 1224843; calls by dose curve; further: nearly all actives have a fitted effect of over 45% in size)
Sequence of Thyrotropin receptor (Homo sapiens) (P16473 whole entry, looked up): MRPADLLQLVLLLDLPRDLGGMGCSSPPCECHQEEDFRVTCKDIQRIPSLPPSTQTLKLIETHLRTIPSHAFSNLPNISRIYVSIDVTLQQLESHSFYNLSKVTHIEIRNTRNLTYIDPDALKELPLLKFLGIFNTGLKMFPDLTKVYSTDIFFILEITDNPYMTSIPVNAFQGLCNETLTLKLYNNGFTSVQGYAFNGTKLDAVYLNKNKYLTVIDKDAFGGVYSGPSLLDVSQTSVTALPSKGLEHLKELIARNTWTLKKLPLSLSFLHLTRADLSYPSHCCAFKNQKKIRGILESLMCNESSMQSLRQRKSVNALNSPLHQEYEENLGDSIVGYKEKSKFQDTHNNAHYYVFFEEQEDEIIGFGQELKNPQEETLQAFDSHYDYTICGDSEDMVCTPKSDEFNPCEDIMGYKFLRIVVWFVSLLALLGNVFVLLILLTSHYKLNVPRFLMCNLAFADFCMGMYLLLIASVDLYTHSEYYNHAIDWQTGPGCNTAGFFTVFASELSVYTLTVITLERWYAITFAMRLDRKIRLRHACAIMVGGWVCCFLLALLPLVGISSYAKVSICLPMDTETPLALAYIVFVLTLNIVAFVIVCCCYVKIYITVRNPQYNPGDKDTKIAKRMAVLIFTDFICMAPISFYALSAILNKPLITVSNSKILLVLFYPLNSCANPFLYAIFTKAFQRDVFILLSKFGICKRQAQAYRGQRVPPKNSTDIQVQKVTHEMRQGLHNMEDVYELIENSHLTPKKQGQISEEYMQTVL
Summary of the method: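 HEK293 cells stably bearing the thyrotropin receptor were plated at 800 cells/well and challenged with compound (30 min, RT). Accumulated cAMP was quantified via cAMP-d2 competing for cryptate-tagged antibody.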

[9] = qHTS assay to identify small molecule agonists of the hypoxia (HIF-1) signaling pathway - cell viability counter screen (AID 1224844; calls by dose curve; further: nearly all actives have a fitted effect of over 50% in size)
Summary of the method: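 HRE-bla ME-180 cells, 2,000/well in 0.5% dialyzed FBS medium, treated 17 h at 37C with compounds. Viability read in the same wells as the bla reporter, by CellTiter-Glo luminescence after 30 min at room temperature.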

[10] = qHTS assay to identify small molecule agonists of H2AX (AID 1224845; active means well fitted activation curve with a large enough effect in the signal ratio in the repeat runs, not every such curve was filed as active; the % refers to the signal ratio)
Summary of the method: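 Phospho-H2AX Ser139 measured by HTRF (ex 320 nm; em 665 and 620 nm) after 24 hr antibody incubation. Compounds, 15 concentrations, 0.76% DMSO, were applied to CHO-K1 cells for 3hr at 37C before lysis.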

[11] = qHTS assay to identify small molecule agonists of the hypoxia (HIF-1) signaling pathway (AID 1224846; active means well fitted activation curve with a large enough effect in the signal ratio in the repeat runs, not every such curve was filed as active; the % refers to the signal ratio)
Summary of the method: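 HRE-bla ME-180 beta-lactamase reporter cells in medium with 0.5% dialyzed FBS, pre-incubated 5 h then exposed to compounds 17 h at 37C, 5% CO2; reporter induction read with CCF4-AM FRET substrate.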

[12] = qHTS assay to identify small molecule agonists of H2AX - cell viability counter screen (AID 1224847; calls by dose curve;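 further: wild-type CHO-K1 cells; top concentration of the series differs between compounds; nearly all actives have a fitted effect of over 30% in size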)
Summary of the method: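 Cells plated first: CHO-K1, 1000 per well in 10% FBS medium, incubated overnight at 37C. Then 15-point compound titration added (final DMSO 0.76%) for 3 hr. Finally CellTiter-Glo added and luminescence read.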

[13] = qHTS RealTime-Glo MT Cell Viability Assay in HepG2 cells - 24 hour (AID 1224867); further: nearly all actives have a fitted effect of over 50% in size
Summary of the method: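 Viability was tracked continuously by NanoLuc luminescence from prosubstrate reduced by living HepG2 cells, at successive time points over 40 h of compound exposure. Cells with reagent were preincubated 5 h at 37 °C before compound addition.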

[14] = A CellTox Green Cytotoxicity Assay to monitor cytotoxicity in HEK293 cells - 0 hour (AID 1224869); further: nearly all actives have a fitted effect of over 50% in size
Summary of the method: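 HEK293 cells, 600/well, were preincubated 5 hours and then exposed to compounds at 37 C for up to 40 hours. A cell-impermeant cyanine dye staining dead-cell DNA was read by fluorescence at 0, 8, 16, 24, 32 and 40 h time points.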

[15] = qHTS RealTime-Glo MT Cell Viability Assay in HEK293 cells - 32 hour (AID 1224868); further: top concentration of the series differs between compounds; nearly all actives have a fitted effect of over 50% in size
Summary of the method: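 Viability tracked continuously by luminescence as live cells reduce a prosubstrate for NanoLuc; HEK293 cells preincubated 5 h, compound-treated at 37 C, and read at 0, 8, 16, 24, 32 and 40 h.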

[16] = qHTS assay to identify small molecule antagonists of the estrogen related receptor signaling pathway with the pleiotropic PPARgamma coactivator (PGC) from Tox21 10K library (AID 1224841; call rule not given here)
Summary of the method: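 PGC/ERR cell line, 2,000 cells/well, pre-incubated 6 hours at 37 C, then exposed to compounds for 18 hours at 37 C; luciferase read with One-Glo luminescence after 30 min at room temperature.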

[17] = qHTS assay to identify small molecule agonists of the estrogen related receptor signaling pathway with the pleiotropic PPARgamma coactivator (PGC) from Tox21 10K library (AID 1224842); further: nearly all actives have a fitted effect of over 15% in size
Summary of the method: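 Luminescence from One-Glo (30 min, room temperature) measured after PGC/ERR cells had 18 h at 37 C with pinned compound (23 nL in DMSO). Cells had been seeded at 2,000 per well and pre-incubated 6 h.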

[18] = qHTS assay to identify small molecule antagonists of the estrogen related receptor (ERR) signaling pathway from Tox21 library (AID 1224848); further: nearly all actives have a fitted effect of over 50% in size
Summary of the method: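 Reading was by luminescence 30 min after ONE-Glo addition. Before that, ERR cells at 2,000 per well had rested 6 h at 37 C/5% CO2 and then received pin-tooled compounds in DMSO for 18 h at 37 C.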

[19] = qHTS assay to identify small molecule agonists of the estrogen related receptor (ERR) signaling pathway from Tox21 library (AID 1224849; calls by dose curve; further: nearly all actives have a fitted effect of over 15% in size); details: ERR reporter cell line, ONE-Glo luciferase, 18 h; at 92.4 µM (top of the series) unless noted
Summary of the method: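 ERR reporter cells (NTP line) pre-incubated 6 hours at 37 C, then exposed to compounds for 18 hours at 37 C. ONE-Glo luciferase luminescence was read after 30 minutes at room temperature.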
On the % scale 0 is the no-effect control and ±100 the full control effect.

O=S(=O)(Cl)c1c(Cl)cccc1Cl
inactive: Potency [1] | Potency [2] | Potency [3] | Potency [4] | Potency [5] | Potency [6] | Potency [7] | Potency [8] | Potency [9] | Potency [10] | outcome [11] | Potency [12] | Potency [13] | Potency [14]

FC(F)(F)C(F)(F)C(F)(F)C(F)(F)CCI
inactive: Potency [1] | Potency [2] | Potency [3] | Potency [4] | Potency [5] | Potency [6] | Potency [7] | Potency [8] | Potency [9] | Potency [10] | outcome [11] | Potency [12] | Potency [13] | Potency [15] | Potency [14]

CCCCCCCCCCCCCCCCCC(=O)OCC(CC)CCCC (stereo not given)
inactive: Potency [1] | Potency [2] | Potency [3] | Potency [4] | Potency [5] | Potency [6] | Potency [7] | Potency [8] | Potency [9] | Potency [10] | outcome [11] | Potency [12] | Potency [13] | Potency [15] | Potency [14]

O=C(c1ccccc1)C1CCC1
inactive: Potency [1] | Potency [2] | Potency [3] | Potency [4] | Potency [5] | Potency [6] | Potency [7] | Potency [8] | Potency [9] | Potency [10] | outcome [11] | Potency [12] | Potency [13] | Potency [15]

C/C(C=O)=C\c1ccccc1
inactive: Potency [1] | Potency [2] | Potency [3] | Potency [4] | Potency [5] | Potency [6] | Potency [7] | Potency [8] | Potency [9] | outcome [11] | Potency [12] | Potency [13] | Potency [15]

CC(C)(C)C1(CCc2ccc(Cl)cc2)CO1 (stereo not given)
inactive: Potency [1] | Potency [2] | Potency [3] | Potency [4] | Potency [5] | Potency [6] | Potency [7] | Potency [8] | Potency [9] | Potency [10] | outcome [11] | Potency [12] | Potency [13] | Potency [14]

O=c1[nH]c2cc(C(F)(F)F)c(N3CCOCC3)cc2n(CP(=O)(O)O)c1=O
inactive: Potency [1] | Potency [2] | Potency [3] | Potency [4] | Potency [5] | Potency [6] | Potency [7] | Potency [9] | Potency [10] | outcome [11] | Potency [12] | Potency [13] | Potency [15] | Potency [14]

CC[C@@H](CO)NCCN[C@@H](CC)CO
inactive: Potency [1] | Potency [2] | Potency [3] | Potency [4] | Potency [5] | Potency [6] | Potency [16] | Potency [17] | Potency [8] | Potency [9] | Potency [10] | Potency [12] | Potency [18] | activity change, positive = activation [19] 0.599% [at 42.5 µM] | Potency [13] | Potency [15]

CCCCCCC(O)CCCCCCCCCCC(=O)OC (stereo not given)
inactive: Potency [1] | Potency [2] | Potency [3] | Potency [4] | Potency [5] | Potency [6] | Potency [8] | Potency [9] | Potency [10] | outcome [11] | Potency [12] | Potency [13] | Potency [15] | Potency [14]

C=C(C)c1ccccc1
inactive: Potency [1] | Potency [2] | Potency [3] | Potency [4] | Potency [5] | Potency [6] | Potency [8] | Potency [9] | Potency [10] | Potency [12] | Potency [13] | Potency [15]

CC(=O)OCCC1CCCCC1
inactive: Potency [1] | Potency [2] | Potency [3] | Potency [4] | Potency [5] | Potency [6] | Potency [7] | Potency [9] | Potency [10] | outcome [11] | Potency [12] | Potency [13] | Potency [15] | Potency [14]

O=C(O)CCC(=O)OC[C@@H](NC(=O)C(Cl)Cl)[C@H](O)c1ccc([N+](=O)[O-])cc1
inactive: Potency [1] | Potency [2] | Potency [3] | Potency [4] | Potency [5] | Potency [6] | Potency [7] | Potency [9] | Potency [10] | outcome [11] | Potency [12] | Potency [13] | Potency [15] | Potency [14]

CC(O)Cn1cnc2c1c(=O)n(C)c(=O)n2C (stereo not given)
inactive: Potency [1] | Potency [2] | Potency [3] | Potency [4] | Potency [5] | Potency [7] | Potency [16] | Potency [17] | Potency [9] | Potency [10] | Potency [12] | Potency [18] | activity change, positive = activation [19] 0.481% [at 42.5 µM] | Potency [13] | Potency [15] | Potency [14]

CCSC(=O)N(CC)CC
inactive: Potency [1] | Potency [2] | Potency [3] | Potency [4] | Potency [5] | Potency [6] | Potency [8] | Potency [9] | Potency [10] | outcome [11] | Potency [13] | Potency [15] | Potency [14]

CCCOC(=O)c1c(Cl)c(Cl)c(Cl)c(Cl)c1C(=O)OCCC
inactive: Potency [1] | Potency [2] | Potency [3] | Potency [4] | Potency [5] | Potency [7] | Potency [16] | Potency [17] | Potency [10] | outcome [11] | Potency [12] | Potency [18] | activity change, positive = activation [19] 6.22% | Potency [13] | Potency [15] | Potency [14]

CC(C)OC(=O)c1ccccc1C(=O)OC(C)C
inactive: Potency [1] | Potency [2] | Potency [3] | Potency [4] | Potency [5] | Potency [7] | Potency [8] | Potency [9] | outcome [11] | Potency [12] | Potency [13] | Potency [15] | Potency [14]

CCCCCCC(CO)CCCC (stereo not given)
inactive: Potency [1] | Potency [2] | Potency [3] | Potency [4] | Potency [5] | Potency [6] | Potency [8] | Potency [9] | Potency [10] | outcome [11] | Potency [12] | Potency [13] | Potency [14]
